Reference: PubChem BioAssay (EPA / NIEHS)
Inconclusive results are not listed. Active and inactive are the calls of the source. Rule for the calls, unless noted: active = hit-call score of the fitted dose curve at least 0.9, where 1 is the maximum; inactive = score below 0.9.

Key:
[1] = read-out: Monocyte Chemoattractant Protein-1 (MCP1), CCL2 (gene 6347); test: BSK_SAg_MCP1: BioMAP Diversity Plus: SAg Assay for Monocyte Chemoattractant Protein-1 (MCP1) Biomarker Activity (AID 2283090); conditions: primary human HUVEC with PBMC; actives raise or lower the signal
Procedure, shortened: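 Values derive from bidirectional fitting of ELISA-measured MCP1 against DMSO controls. Readings were taken 24 h after dosing human vascular endothelial cells co-cultured with peripheral blood mononuclear cells under superantigen stimulation.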

[2] = read-out: E-selectin (Homo sapiens) (UniProt P16581); test: BSK_SAg_Eselectin: BioMAP Diversity Plus: SAg Assay for Eselectin Biomarker Activity (AID 2283091); conditions: primary human HUVEC with PBMC; actives raise or lower the signal
Procedure, shortened: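 Primary human endothelial cells and peripheral blood mononuclear cells were co-cultured and exposed to chemical for 24 hours. E-selectin levels were then quantified by ELISA, with bidirectional curve fitting normalised to DMSO controls.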

[3] = read-out: Monokine induced gamma interferon (MIG), CXCL9 (gene 4283); test: BSK_SAg_MIG: BioMAP Diversity Plus: SAg Assay for Monokine induced gamma interferon (MIG) Biomarker Activity (AID 2283092); conditions: primary human HUVEC with PBMC; actives raise or lower the signal
Procedure, shortened: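 Endothelial cells and PBMC were co-cultured, exposed to test chemicals, and sampled 24 h later. MIG was measured by ELISA, and responses were fitted in both directions relative to DMSO.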

[4] = read-out: Interleukin-8 (IL8), CXCL8 (gene 3576); test: BSK_SAg_IL8: BioMAP Diversity Plus: SAg Assay for Interleukin-8 (IL8) Biomarker Activity (AID 2283094); conditions: primary human HUVEC with PBMC; actives raise or lower the signal
Procedure, shortened: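 ELISA readout of IL-8 from a superantigen-activated endothelial/PBMC primary human co-culture, taken 24 h post-dosing and fitted in both directions against DMSO; parallel SRB total-protein staining flags overt cytotoxicity.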

[5] = BSK_SAg_Proliferation: Cell Proliferation Assessment in the BioMAP Diversity Plus: SAg Assay (AID 2283095); conditions: primary human HUVEC with PBMC;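 note: relative cell number as total protein by SRB absorbance in sub-confluent culture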
Procedure, shortened: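 Relative cell number in the endothelial cell/PBMC co-culture was quantified at 96 h by SRB staining (0.1% SRB, 10% TCA fixation, read at 560 nm). Curves were fitted in both directions relative to DMSO baseline.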

[6] = BSK_SAg_SRB: Viability Assessment in the BioMAP Diversity Plus: SAg Assay (AID 2283096); conditions: primary human HUVEC with PBMC;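 note: cells read one day after compound addition; hits may be either gain or loss of signal compared with DMSO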
Procedure, shortened: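 This overt-cytotoxicity endpoint quantifies protein in human endothelial/PBMC co-cultures at 24 h using SRB absorbance (560 nm) after trichloroacetic acid fixation. Values reflect signal change from the DMSO negative control, fitted bidirectionally.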

[7] = BSK_SAg_PBMCCytotoxicity: PBMC Cytotoxicity Assessment in the BioMAP Diversity Plus: SAg Assay (AID 2283093); conditions: primary human HUVEC with PBMC;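 note: PBMC viability measured as Alamar Blue reduction fluorescence at 546/580 nm; fitted both ways against DMSO so a hit may be loss or gain of signal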;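 for AC50: PBMC superantigen activated with SEB plus TSST-1 one hour after compound addition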
Procedure, shortened: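 Alamar Blue reduction (6 h, 546/580 nm) reports PBMC cytotoxicity after 90 h superantigen activation (SEB, TSST-1; 20 ng/mL final each) with 1 h compound pre-treatment. Gain or loss of signal fitted versus DMSO.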

[8] = target: human CYP19A1, CYP19A1 (gene 1588) (UniProt P11511); test: NVS_ADME_hCYP19A1: NovaScreen (NVS) CYP450-related Enzyme Activity (ADME) Assay for human CYP19A1 (AID 2283098; active = hit-call score of the fitted dose curve at least 0.9, where 1 is the maximum)
Procedure, shortened: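 Compounds were first screened at 10 uM in duplicate against purified enzyme, with a fluorogenic substrate and fluorescence intensity detection after 0.5 h. Inhibition appears as reduced signal against acetonitrile control.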

[9] = target: human CYP2A6, CYP2A6 (gene 1548) (UniProt P11509); test: NVS_ADME_hCYP2A6: NovaScreen (NVS) CYP450-related Enzyme Activity (ADME) Assay for human CYP2A6 (AID 2283099; active = hit-call score of the fitted dose curve at least 0.9, where 1 is the maximum)
Procedure, shortened: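 Recombinant human CYP2A6 from insect cells was incubated with chemical for 0.5 h and activity read by fluorescence. Single-concentration duplicates at 10 uM preceded concentration-response testing to 20 uM, with activity referenced to acetonitrile.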

Measured: AC50

Sequence of human CYP19A1, CYP19A1 (gene 1588) (P11511 whole entry, looked up): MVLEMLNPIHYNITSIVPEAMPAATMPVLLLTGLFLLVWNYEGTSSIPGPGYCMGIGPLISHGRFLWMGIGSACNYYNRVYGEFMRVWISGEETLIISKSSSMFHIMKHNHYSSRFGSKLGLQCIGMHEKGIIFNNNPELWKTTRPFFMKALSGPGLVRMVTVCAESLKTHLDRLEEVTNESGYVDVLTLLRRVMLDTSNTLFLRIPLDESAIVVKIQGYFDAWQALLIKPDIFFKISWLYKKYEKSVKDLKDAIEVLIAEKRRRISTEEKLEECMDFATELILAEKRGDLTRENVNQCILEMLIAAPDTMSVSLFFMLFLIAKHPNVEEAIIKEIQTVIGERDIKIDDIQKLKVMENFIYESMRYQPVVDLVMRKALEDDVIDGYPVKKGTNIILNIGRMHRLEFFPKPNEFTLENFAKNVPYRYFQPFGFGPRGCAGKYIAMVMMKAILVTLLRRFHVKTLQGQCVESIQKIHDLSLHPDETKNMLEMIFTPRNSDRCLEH
Sequence of E-selectin (Homo sapiens) (P16581 whole entry, looked up): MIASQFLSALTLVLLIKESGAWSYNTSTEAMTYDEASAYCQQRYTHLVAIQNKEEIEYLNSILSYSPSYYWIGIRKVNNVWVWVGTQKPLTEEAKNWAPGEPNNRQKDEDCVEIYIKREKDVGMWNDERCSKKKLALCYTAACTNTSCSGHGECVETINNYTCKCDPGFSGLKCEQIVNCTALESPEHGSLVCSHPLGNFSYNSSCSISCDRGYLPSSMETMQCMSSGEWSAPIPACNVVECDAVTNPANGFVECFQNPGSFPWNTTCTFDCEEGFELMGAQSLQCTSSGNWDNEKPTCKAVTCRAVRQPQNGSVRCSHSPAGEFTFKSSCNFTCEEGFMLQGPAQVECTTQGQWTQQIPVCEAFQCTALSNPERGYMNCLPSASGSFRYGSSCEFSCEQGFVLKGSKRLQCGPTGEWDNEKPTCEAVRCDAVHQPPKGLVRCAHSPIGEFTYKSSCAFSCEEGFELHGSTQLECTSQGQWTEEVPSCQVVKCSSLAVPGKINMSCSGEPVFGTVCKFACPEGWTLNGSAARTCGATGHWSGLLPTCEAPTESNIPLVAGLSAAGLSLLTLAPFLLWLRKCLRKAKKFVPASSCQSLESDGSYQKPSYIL
Sequence of human CYP2A6, CYP2A6 (gene 1548) (P11509 whole entry, looked up): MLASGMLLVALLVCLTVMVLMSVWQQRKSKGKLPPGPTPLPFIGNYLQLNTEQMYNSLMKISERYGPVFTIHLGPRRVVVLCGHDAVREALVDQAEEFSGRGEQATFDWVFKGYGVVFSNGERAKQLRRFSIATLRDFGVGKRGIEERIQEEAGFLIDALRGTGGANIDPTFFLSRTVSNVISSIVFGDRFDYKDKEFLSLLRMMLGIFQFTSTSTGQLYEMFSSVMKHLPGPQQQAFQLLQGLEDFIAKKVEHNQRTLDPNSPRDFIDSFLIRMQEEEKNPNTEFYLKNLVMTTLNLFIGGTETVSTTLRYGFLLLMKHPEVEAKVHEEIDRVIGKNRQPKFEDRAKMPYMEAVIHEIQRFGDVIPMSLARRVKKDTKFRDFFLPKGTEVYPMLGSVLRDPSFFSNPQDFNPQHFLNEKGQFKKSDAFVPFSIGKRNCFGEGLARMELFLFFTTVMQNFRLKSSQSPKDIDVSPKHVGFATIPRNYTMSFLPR

C[Si](C)(C)C(F)(F)C(F)(F)C(F)(F)F
inactive: [1] | [2] | [3] | [4] | [5] | [6]

C[C@]12C=CC(=O)C=C1CC[C@H]1[C@@H]3C[C@@H](O)[C@](O)(C(=O)CO)[C@@]3(C)C[C@H](O)[C@@]12F
inactive: [3] | [4] | [5] | [6]
active: [1] 5.08 µM | [2] 3.66 µM

CC(C)CCCCCCOC(=O)C1CCCCC1C(=O)OCCCCCCC(C)C (configuration not stated)
inactive: [1] | [2] | [3] | [4] | [5] | [6]

CCc1cccc(CC)c1N
inactive: [1] | [2] | [3] | [4] | [5] | [6]

C[C@@H](Oc1ccc(CNC(=O)c2cccnc2Oc2ccc3c(c2)OCO3)c(F)c1)C(=O)O
inactive: [1] | [2] | [3] | [7] | [4] | [6]

c1ccc2ncccc2c1
inactive: [1] | [2] | [3] | [7] | [4] | [6]

CCCOc1ccc(S(=O)(=O)N2CCN(CC)CC2)cc1-c1nc2c(CC)n(Cc3ccccn3)nc2c(=O)[nH]1
inactive: [1] | [2] | [3] | [4] | [5] | [6]

O=C(O)[C@H](O)[C@@H](O)C(=O)O
inactive: [1] | [2] | [3] | [7] | [4] | [5] | [6]

COc1cc2c(c(OC)c1OC)-c1ccc(OC)c(=O)cc1[C@@H](NC(C)=O)CC2
active: [5] 0.34 µM | [6] 0.204 µM
inactive: [1] | [2] | [3] | [4]

COCc1nnc(-c2ccc[n+]([O-])c2)n1-c1c(Cl)c(Cl)cc2[nH]c(=O)c(=O)[nH]c12
inactive: [1] | [2] | [3] | [7] | [4] | [5] | [6]

CC(C)C(=O)Nc1ccc([N+](=O)[O-])c(C(F)(F)F)c1
inactive: [1] | [2] | [3] | [7] | [4] | [5] | [6]

FC(F)(F)C(F)(F)C(F)(F)C(F)(F)C(F)(F)C(F)(F)I
inactive: [1] | [2] | [3] | [7] | [4] | [5] | [6]

O=S(=O)(O)c1ccc(N=Nc2c(O)ccc3cc(S(=O)(=O)O)ccc23)cc1
inactive: [1] | [2] | [3] | [7] | [4] | [6]

CCCCCCCCN(C)C
inactive: [1] | [2] | [3] | [7] | [4] | [6]

NC(=O)N1c2ccccc2C=Cc2ccccc21
inactive: [1] | [2] | [3] | [4] | [5] | [6]

OCC(CO)(CO)CO
inactive: [1] | [2] | [3] | [7] | [4] | [5] | [6]

Cc1ccc(S(=O)(=O)NC(=O)NN2CCCCCC2)cc1
inactive: [1] | [2] | [3] | [7] | [4] | [5] | [6]

OC(O)(C(F)C(O)(O)C(F)(F)F)C(F)(F)F
inactive: [1] | [2] | [3] | [7] | [4] | [6]

CCc1ccc(O)c(C(C)(C)C)c1
inactive: [3] | [4]
active: [1] 20 µM | [2] 29.6 µM | [7] 34.7 µM | [5] 33 µM | [6] 35.8 µM

Cc1nccn1-c1ccc(Sc2cccc(C3(C(N)=O)CCOCC3)c2)cc1
active: [1] 6.58 µM | [2] 8.95 µM | [4] 5.42 µM | [5] 5.48 µM
inactive: [3] | [6]

CCOc1ccc2[nH]cc(C(=O)NCc3ccccc3)c(=O)c2n1
inactive: [1] | [2] | [3] | [7] | [4] | [6]

NC(=O)NN=Cc1ccc([N+](=O)[O-])o1
inactive: [1] | [2] | [3] | [7] | [4] | [6] | [8] | [9]
active: [5] 20 µM

CCN(CC)C(=S)SSC(=S)N(CC)CC
inactive: [8]
active: [1] 28.4 µM | [2] 32.6 µM | [3] 36.3 µM | [7] 20 µM | [4] 32.5 µM | [6] 30.8 µM

Cn1c(=O)c2[nH]cnc2n(C)c1=O
inactive: [1] | [2] | [3] | [7] | [4] | [5] | [6]

OC[C@H]1O[C@@](CO)(O[C@H]2O[C@H](CO)[C@@H](O)[C@H](O)[C@H]2O)[C@@H](O)[C@@H]1O
inactive: [1] | [2] | [3] | [4] | [5] | [6]

Cc1ncc([C@@H](CCCCCCc2ccc3c(n2)NCCC3)CC(=O)O)cn1
inactive: [1] | [2] | [3] | [7] | [4] | [5] | [6]

O=C(O)c1cccc(C[C@@H]2COc3ccc(OCc4nc5cc(F)ccc5s4)cc3[C@@H]2O)c1
inactive: [1] | [2] | [3] | [4] | [5] | [6]

S=P(N1CC1)(N1CC1)N1CC1
inactive: [1] | [2] | [3] | [4] | [6]

Cc1nc(-c2ccccn2)ncc1C(=O)Nn1cc(C)c2cc(F)ccc21
inactive: [1] | [2] | [7] | [4] | [6]
active: [5] 20 µM

CCOC(N)=O
inactive: [1] | [2] | [7] | [4] | [5] | [6]

CCCC(CCC)C(=O)O
inactive: [1] | [2] | [7] | [4] | [5] | [6] | [8]

CCn1nc(C)c2c1C(=O)NCC(c1ccc(O)cc1)=N2
active: [1] 4.49 µM | [2] 0.435 µM | [5] 20 µM
inactive: [7] | [4] | [6]

CC(C)CC(C)O (configuration not stated)
inactive: [1] | [2] | [7] | [4] | [5] | [6]

CNC(C)=O
inactive: [1] | [2] | [3] | [4] | [6]

CCCCC(CC)C(=O)OCCOCCOCCOC(=O)C(CC)CCCC (configuration not stated)
inactive: [1] | [2] | [3] | [4] | [6]

CC(=O)c1ccccc1
inactive: [1] | [2] | [7] | [4] | [5] | [6]
